According to ChEMBL document CHEMBL1961873, “Compounds: GSK PKIS; Assays: Nanosyn kinase panel” (2012):

Columns and labels:
[1] = target: T1, Tyrosine-protein kinase ITK/TSK (Homo sapiens) (UniProt Q08881); conditions: at 1 µM;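 also: values are mean percent inhibition of ITK from the GSK PKIS screen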
T1 sequence (whole entry): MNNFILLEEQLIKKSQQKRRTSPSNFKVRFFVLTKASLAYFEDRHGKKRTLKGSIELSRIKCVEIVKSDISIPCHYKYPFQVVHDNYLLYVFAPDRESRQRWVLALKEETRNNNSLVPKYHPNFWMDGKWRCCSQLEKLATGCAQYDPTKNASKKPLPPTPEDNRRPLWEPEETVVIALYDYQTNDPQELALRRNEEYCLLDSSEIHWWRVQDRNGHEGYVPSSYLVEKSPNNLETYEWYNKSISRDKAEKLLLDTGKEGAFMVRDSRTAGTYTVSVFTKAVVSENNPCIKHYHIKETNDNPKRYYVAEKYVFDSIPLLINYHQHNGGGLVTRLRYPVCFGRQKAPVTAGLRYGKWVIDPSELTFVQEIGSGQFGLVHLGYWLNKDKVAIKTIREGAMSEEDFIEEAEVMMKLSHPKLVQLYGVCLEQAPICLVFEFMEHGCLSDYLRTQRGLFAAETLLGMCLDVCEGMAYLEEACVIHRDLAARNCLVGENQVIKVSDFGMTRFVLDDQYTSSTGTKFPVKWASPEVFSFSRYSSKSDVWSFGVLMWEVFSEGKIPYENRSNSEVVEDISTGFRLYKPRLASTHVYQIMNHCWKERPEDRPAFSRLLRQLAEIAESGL

[2] = target: Tyrosine-protein kinase JAK1 (Homo sapiens) (UniProt P23458); conditions: at 0.1 µM
[3] = target: Tyrosine-protein kinase JAK1 (Homo sapiens) (UniProt P23458); conditions: at 1 µM
[4] = target: Tyrosine-protein kinase JAK2 (Homo sapiens) (UniProt O60674); conditions: at 0.1 µM
[5] = target: Tyrosine-protein kinase JAK2 (Homo sapiens) (UniProt O60674); conditions: at 1 µM
[6] = target: T2, Tyrosine-protein kinase JAK3 (Homo sapiens) (UniProt P52333); conditions: at 0.1 µM
T2 sequence (whole entry): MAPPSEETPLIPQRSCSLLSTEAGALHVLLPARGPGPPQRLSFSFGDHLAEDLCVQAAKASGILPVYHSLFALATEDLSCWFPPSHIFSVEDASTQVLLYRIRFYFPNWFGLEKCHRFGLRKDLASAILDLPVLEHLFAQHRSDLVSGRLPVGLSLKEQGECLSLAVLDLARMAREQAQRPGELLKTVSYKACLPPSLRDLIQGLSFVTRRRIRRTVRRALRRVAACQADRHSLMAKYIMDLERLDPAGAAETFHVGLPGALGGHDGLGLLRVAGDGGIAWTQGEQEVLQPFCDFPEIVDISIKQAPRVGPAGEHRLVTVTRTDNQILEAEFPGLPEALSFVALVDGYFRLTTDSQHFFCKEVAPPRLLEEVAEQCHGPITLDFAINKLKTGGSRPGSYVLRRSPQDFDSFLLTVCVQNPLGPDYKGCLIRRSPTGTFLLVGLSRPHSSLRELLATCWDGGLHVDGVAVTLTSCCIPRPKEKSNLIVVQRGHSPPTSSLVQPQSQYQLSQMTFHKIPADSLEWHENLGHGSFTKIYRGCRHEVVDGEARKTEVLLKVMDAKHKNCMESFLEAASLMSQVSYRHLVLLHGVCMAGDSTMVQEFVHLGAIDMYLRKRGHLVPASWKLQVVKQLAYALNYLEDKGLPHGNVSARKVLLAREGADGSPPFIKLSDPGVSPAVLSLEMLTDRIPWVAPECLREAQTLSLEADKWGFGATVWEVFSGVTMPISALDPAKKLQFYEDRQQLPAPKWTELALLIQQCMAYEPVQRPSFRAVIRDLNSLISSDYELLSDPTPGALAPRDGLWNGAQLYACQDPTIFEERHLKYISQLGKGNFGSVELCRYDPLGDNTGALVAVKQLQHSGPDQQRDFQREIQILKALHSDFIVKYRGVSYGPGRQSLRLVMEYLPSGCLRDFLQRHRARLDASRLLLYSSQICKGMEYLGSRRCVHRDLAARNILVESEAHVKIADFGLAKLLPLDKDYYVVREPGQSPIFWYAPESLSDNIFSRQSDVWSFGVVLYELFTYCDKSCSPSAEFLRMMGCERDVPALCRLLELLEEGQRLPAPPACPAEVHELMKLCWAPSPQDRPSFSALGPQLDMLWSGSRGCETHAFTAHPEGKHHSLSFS

[7] = target: T2, Tyrosine-protein kinase JAK3 (Homo sapiens); conditions: at 1 µM
[8] = target: Vascular endothelial growth factor receptor 2 (Homo sapiens) (UniProt P35968); conditions: at 0.1 µM
[9] = target: Vascular endothelial growth factor receptor 2 (Homo sapiens) (UniProt P35968); conditions: at 1 µM
[10] = target: Mast/stem cell growth factor receptor Kit (Homo sapiens) (UniProt P10721); conditions: at 0.1 µM
[11] = target: Mast/stem cell growth factor receptor Kit (Homo sapiens) (UniProt P10721); conditions: at 1 µM
[12] = test system: Mast/stem cell growth factor receptor Kit (Homo sapiens), P10721 [D816V]; conditions: at 0.1 µM
[13] = test system: Mast/stem cell growth factor receptor Kit (Homo sapiens), P10721 [D816V]; conditions: at 1 µM
[14] = test system: Mast/stem cell growth factor receptor Kit (Homo sapiens), P10721 [T670I]; conditions: at 0.1 µM
[15] = test system: Mast/stem cell growth factor receptor Kit (Homo sapiens), P10721 [T670I]; conditions: at 1 µM
[16] = test system: Mast/stem cell growth factor receptor Kit (Homo sapiens), P10721 [V560G]; conditions: at 0.1 µM
[17] = test system: Mast/stem cell growth factor receptor Kit (Homo sapiens), P10721 [V560G]; conditions: at 1 µM
[18] = target: Tyrosine-protein kinase Lck (Homo sapiens) (UniProt P06239); conditions: at 0.1 µM
[19] = target: Tyrosine-protein kinase Lck (Homo sapiens) (UniProt P06239); conditions: at 1 µM
[20] = target: Leukocyte tyrosine kinase receptor (Homo sapiens) (UniProt P29376); conditions: at 0.1 µM
Chain of Leukocyte tyrosine kinase receptor (Homo sapiens) (P29376 whole entry): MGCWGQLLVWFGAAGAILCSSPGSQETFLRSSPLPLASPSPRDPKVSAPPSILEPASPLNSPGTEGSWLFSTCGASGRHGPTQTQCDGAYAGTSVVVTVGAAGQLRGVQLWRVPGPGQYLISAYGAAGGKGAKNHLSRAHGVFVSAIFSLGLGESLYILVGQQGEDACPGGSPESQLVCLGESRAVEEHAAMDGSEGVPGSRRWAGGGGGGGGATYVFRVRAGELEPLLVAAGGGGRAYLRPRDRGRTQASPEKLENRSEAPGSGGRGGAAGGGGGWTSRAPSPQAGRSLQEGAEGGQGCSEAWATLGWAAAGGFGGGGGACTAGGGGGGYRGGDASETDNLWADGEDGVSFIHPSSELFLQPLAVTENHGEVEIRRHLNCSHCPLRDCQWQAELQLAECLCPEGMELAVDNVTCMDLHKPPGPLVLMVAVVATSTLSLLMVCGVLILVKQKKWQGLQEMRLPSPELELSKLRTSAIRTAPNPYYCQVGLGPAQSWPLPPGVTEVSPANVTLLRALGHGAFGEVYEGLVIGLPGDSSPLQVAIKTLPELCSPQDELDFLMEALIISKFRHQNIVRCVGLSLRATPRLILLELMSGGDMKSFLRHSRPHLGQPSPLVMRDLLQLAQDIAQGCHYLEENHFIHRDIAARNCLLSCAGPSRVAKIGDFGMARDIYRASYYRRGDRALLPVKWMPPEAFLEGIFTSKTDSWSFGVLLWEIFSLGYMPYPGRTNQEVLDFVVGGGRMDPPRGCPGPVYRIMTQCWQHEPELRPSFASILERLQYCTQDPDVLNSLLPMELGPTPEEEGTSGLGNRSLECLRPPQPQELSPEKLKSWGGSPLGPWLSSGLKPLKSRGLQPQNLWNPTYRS

Chain of Mast/stem cell growth factor receptor Kit (Homo sapiens), P10721 [V560G] (P10721 whole entry V560G): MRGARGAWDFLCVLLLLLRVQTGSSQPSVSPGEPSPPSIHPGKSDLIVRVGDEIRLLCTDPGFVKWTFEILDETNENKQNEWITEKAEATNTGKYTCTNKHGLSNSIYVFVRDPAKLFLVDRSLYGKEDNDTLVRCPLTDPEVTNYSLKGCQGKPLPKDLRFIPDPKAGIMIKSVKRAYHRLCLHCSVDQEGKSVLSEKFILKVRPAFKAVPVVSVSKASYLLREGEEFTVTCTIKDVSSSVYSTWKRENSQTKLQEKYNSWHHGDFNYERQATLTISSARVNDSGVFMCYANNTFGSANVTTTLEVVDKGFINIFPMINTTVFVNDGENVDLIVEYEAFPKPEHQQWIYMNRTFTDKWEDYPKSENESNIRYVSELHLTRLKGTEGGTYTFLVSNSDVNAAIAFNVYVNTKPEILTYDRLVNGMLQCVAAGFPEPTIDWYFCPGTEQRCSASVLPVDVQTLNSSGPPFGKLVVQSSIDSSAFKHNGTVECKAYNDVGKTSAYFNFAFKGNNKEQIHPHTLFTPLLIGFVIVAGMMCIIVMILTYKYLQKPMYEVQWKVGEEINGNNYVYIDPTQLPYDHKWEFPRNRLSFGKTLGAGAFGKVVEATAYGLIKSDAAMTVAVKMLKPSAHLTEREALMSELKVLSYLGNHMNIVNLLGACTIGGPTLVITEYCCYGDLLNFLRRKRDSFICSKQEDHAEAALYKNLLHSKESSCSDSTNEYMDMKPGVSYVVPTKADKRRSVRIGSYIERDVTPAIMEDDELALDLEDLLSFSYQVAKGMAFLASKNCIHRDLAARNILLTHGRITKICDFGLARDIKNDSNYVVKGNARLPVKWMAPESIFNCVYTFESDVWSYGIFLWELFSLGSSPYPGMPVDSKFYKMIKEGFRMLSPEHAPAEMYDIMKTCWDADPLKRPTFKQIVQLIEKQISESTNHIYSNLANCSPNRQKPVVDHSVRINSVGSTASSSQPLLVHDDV
Chain of Vascular endothelial growth factor receptor 2 (Homo sapiens) (P35968 whole entry): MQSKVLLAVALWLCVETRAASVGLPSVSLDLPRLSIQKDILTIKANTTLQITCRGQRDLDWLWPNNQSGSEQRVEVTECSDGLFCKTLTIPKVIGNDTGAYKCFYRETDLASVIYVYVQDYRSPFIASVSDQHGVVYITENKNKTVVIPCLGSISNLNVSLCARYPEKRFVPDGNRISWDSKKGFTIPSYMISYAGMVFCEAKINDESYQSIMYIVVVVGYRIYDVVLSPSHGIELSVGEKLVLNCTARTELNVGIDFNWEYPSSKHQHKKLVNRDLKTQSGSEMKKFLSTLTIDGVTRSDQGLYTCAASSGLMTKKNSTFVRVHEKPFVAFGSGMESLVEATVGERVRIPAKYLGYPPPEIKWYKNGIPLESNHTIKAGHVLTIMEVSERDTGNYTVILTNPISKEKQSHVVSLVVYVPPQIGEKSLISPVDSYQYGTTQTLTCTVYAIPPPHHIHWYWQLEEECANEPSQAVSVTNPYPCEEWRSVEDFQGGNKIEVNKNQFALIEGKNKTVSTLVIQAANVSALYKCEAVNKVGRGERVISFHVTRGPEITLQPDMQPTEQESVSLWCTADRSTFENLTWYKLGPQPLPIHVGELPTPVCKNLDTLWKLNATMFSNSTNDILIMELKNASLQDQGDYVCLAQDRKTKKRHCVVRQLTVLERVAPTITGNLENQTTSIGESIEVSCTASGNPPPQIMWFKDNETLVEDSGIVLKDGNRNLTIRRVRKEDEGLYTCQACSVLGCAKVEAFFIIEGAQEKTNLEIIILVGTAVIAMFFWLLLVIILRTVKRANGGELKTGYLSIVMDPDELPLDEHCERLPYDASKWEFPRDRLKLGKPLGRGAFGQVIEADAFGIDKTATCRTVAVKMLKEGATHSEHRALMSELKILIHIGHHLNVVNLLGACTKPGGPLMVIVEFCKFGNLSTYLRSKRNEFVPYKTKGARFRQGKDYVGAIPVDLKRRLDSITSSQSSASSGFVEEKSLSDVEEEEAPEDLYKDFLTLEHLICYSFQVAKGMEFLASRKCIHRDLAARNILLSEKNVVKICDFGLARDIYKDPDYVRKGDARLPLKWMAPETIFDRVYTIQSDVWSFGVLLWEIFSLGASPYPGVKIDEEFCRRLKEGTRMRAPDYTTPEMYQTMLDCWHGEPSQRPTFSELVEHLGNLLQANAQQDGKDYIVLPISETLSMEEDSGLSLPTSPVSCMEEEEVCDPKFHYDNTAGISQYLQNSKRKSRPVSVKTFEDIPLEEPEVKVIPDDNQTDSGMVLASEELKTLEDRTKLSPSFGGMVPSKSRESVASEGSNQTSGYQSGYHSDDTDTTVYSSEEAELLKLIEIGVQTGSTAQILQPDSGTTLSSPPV
Chain of Mast/stem cell growth factor receptor Kit (Homo sapiens) (P10721 whole entry): as the sequence (P10721 whole entry V560G) above, with G560V counted along it
Chain of Tyrosine-protein kinase JAK1 (Homo sapiens) (P23458 whole entry): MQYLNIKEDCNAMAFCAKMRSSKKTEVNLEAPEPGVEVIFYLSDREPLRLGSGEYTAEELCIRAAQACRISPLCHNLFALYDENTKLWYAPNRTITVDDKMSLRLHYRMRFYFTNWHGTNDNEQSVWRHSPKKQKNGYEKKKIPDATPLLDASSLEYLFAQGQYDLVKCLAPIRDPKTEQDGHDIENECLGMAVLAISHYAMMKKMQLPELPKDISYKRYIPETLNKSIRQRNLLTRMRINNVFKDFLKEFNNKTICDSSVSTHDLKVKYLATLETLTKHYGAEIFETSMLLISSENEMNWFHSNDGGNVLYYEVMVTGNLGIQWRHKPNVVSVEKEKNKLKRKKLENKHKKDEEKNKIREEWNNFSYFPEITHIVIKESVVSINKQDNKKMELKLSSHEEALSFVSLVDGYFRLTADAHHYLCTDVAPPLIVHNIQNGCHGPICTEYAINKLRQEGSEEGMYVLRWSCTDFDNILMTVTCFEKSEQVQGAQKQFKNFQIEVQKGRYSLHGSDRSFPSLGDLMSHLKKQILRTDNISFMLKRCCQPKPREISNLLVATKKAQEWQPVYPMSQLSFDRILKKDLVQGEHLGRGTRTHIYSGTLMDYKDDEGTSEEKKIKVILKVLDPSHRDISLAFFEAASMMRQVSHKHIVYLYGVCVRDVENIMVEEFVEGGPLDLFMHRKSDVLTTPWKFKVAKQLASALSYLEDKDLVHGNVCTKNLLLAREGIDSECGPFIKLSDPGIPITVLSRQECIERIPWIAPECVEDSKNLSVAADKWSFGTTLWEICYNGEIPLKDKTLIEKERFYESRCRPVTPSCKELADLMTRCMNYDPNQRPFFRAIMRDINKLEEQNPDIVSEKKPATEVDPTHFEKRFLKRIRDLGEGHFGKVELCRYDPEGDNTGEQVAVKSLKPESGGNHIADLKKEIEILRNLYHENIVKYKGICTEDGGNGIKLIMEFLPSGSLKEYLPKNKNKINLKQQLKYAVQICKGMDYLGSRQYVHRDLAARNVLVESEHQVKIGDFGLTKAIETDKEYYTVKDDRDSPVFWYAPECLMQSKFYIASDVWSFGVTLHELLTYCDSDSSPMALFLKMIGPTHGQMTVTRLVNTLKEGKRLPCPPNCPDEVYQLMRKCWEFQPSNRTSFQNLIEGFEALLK
Chain of Mast/stem cell growth factor receptor Kit (Homo sapiens), P10721 [D816V] (P10721 whole entry D816V): as the sequence (P10721 whole entry V560G) above, with G560V, D816V counted along it
Chain of Mast/stem cell growth factor receptor Kit (Homo sapiens), P10721 [T670I] (P10721 whole entry T670I): as the sequence (P10721 whole entry V560G) above, with G560V, T670I counted along it
Chain of Tyrosine-protein kinase Lck (Homo sapiens) (P06239 2-509 limits assumed): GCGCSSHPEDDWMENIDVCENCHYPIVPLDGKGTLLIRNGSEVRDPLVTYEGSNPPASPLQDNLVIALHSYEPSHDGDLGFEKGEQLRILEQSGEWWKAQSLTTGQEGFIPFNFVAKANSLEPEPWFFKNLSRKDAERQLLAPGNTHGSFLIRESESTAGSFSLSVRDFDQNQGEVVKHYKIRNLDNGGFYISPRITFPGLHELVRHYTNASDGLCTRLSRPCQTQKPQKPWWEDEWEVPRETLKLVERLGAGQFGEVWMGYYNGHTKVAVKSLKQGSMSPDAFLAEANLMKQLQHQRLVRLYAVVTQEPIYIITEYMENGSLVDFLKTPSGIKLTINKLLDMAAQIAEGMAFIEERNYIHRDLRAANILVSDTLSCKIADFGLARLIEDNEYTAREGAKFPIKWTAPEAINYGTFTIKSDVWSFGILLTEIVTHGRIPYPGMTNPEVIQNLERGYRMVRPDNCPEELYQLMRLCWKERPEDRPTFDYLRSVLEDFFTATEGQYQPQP

| SMILES | inhibition [1] [%] | inhibition [2] [%] | inhibition [3] [%] | inhibition [4] [%] | inhibition [5] [%] | inhibition [6] [%] | inhibition [7] [%] | inhibition [8] [%] | inhibition [9] [%] | inhibition [10] [%] | inhibition [11] [%] | inhibition [12] [%] | inhibition [13] [%] | inhibition [14] [%] | inhibition [15] [%] | inhibition [16] [%] | inhibition [17] [%] | inhibition [18] [%] | inhibition [19] [%] | inhibition [20] [%] |
| --- | --- | --- | --- | --- | --- | --- | --- | --- | --- | --- | --- | --- | --- | --- | --- | --- | --- | --- | --- | --- |
| NC(=O)c1cc(-c2ccncc2)cc(-c2ccccc2)c1N | 1.74 | 6.03 | 4.31 | 2.14 | 1.86 | -1.25 | -1.1 | 3.91 | 10.7 | 23 | 75.5 | 6.4 | 6.94 | 3.99 | 4.83 | 2.91 | 25.1 | 7.95 | 41.6 | 5.44 |
| Cc1ccc(NC(=O)c2ccoc2)cc1-c1ccc(C(=O)NCC2CC2)cc1 | 1.05 | 1 | 2.95 | 0 | -1.25 | -1.84 | -0.47 | 15.3 | 62 | 1.57 | 0.22 | 3.87 | 3.1 | 1.06 | 1.82 | 0.04 | -1.21 | 2.02 | 3.87 | 2.79 |
| Fc1ccc(-c2ncn(C3CCNCC3)c2-c2ccnc(Oc3ccc(Oc4ccccc4)cc3)n2)cc1 | 2.41 | 1.18 | 1.84 | 2.34 | 3.84 | 1.04 | 0.1 | 2.97 | 10.7 | 2.94 | 6.51 | 2.38 | 2.59 | 1.59 | 1.82 | -2.65 | -3.42 | 4.01 | 4.76 | 3.78 |
| COc1ccc2cc(-c3c(-c4ccncc4)nc(-c4ccc([S+](C)[O-])cc4C)n3C)ccc2c1 (stereo not given) | 0.95 | -3.09 | 4.21 | 0.25 | -0.49 | 0.51 | 0.61 | 8.24 | 49 | -0.44 | 4.45 | -3.23 | -3.08 | 0.48 | 0.67 | 4.53 | -0.3 | 0.43 | 8.73 | 0.03 |
| C#Cc1cccc(Nc2ncnc3ccc(OCCCCNCCS(C)(=O)=O)cc23)c1 | -2.14 | 0.29 | 13.4 | 1 | 0.71 | -4.71 | -3.57 | 14.2 | 19.6 | 4.93 | 7.12 | 5.01 | 8.8 | 1.97 | 9.5 | -0.82 | 4.36 | 0.24 | 13.5 | 5.05 |
| CN(C)CCCNc1nccc(-c2c(-c3ccc(F)cc3)nn3cc(C(F)(F)F)ccc23)n1 | -1.31 | 0.29 | -0.9 | 0.65 | 3.68 | -2.83 | -1.89 | 6.32 | 11.3 | 3.48 | 2.1 | 1.94 | -0.31 | 0.09 | 0.14 | 6.47 | 4.04 | -2.05 | 3.17 | 1.9 |
